This is a sample that favours compounds with a hit; in the whole collection about 0.8% have one here.
FXIa inh mix: FXIa protease inhibitors in compound pools, primary screen, biochemical, 10-compound mixtures; AID 680, 2007; inhibition, % at 5 µM; Coagulation factor XI (Homo sapiens), P03951; 62,000 compounds, 0.19% hits; purified FXIa, fluorogenic substrate, pooled mixtures;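 also: each value is inhibition by a whole ten-compound pool holding the compound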
CatG inh: human cathepsin G inhibitors, primary screen, biochemical, pooled compound mixtures, AMC fluorescence; 62,000 compounds, 0.2% hits; purified enzyme, AMC-tetrapeptide fluorescence; P08311; inhibition, % at 5 µM (by protocol);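 active = inhibition above 20% in each of the two mixture wells holding the compound; inactive = inhibition of 20% or less in either well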
C1s block: complement C1s protease inhibitors, primary screen, biochemical, 10-compound mixtures; AID 538, 2006; purified C1s, fluorogenic AMC substrate, pooled mixtures; 62,000 compounds, 0.16% hits; Complement C1s subcomponent (Homo sapiens), P09871; mean inhibition % of two 10-compound mixtures (hits give high values), % at 5 µM (by protocol);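 active = inhibition above 20% in each of the two 10-compound mixture wells holding the compound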
BAP1 inh: inhibitors of BAP1 deubiquitinase, primary screen, biochemical, Ub-AMC fluorescence, kinetic. recombinant BAP1, Ub-AMC hydrolysis fluorescence kinetic; hits give low values. activity remaining (% of control), % at 20 µM. 72,000 compounds, 0.48% hits. AID 436, 2006;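 active = activity remaining at or below 50% of control, provided the compound also passes the data quality filters; inactive = the rest, including low values that fail the filters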
Calb biofilm kill: clotrimazole potentiators killing Candida biofilms, primary screen, with clotrimazole, Alamar Blue | C. albicans biofilm + clotrimazole | inhibition, % at 6 µM | 85,000 compounds, 0.14% hits | AID 834, 2007;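 active = inhibition above 20%; inactive = inhibition below 20%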;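 also: preformed 24 hr biofilms exposed to compound for 48 hr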
FXIIa inh mix: human factor XIIa inhibitors, primary screen, biochemical, pooled compound mixtures, fluorogenic substrate; Coagulation factor XII (Homo sapiens), P00748; purified FXIIa; inhibition, % at 5 µM; 62,000 compounds, 0.2% hits; AID 684, 2007
Numbers stand for hits. Rule as the data show it, unless noted: active = inhibition above about 20% (passing the limit was not always enough); inactive = the rest.

For CCOC(=O)CNC(=O)CSc1nnc(-c2ccco2)n1Cc1ccco1 the results were FXIa inh mix inactive, CatG inh inactive, C1s block inactive, Calb biofilm kill inactive and FXIIa inh mix inactive.
Screening CCOC(=O)c1ccc(-n2c(C)nc3c(cnn3-c3ccc(Cl)cc3)c2=O)cc1 returned Calb biofilm kill 33.5.
Screening CCCCN1C(=O)/C(=C2\SC(N3CCCCC3)=NC2=O)c2ccccc21 returned FXIa inh mix inactive, CatG inh inactive, C1s block 22.8, BAP1 inh inactive, Calb biofilm kill inactive and FXIIa inh mix inactive.
For Cc1cc(C)c(S(=O)(=O)N2CCC(C(=O)NCc3ccc(Cl)cc3Cl)CC2)c(C)c1 the results were Calb biofilm kill 69.0.
`O=C1N=C(N2CCOCC2)S/C1=C1\C(=O)N(Cc2ccccc2)c2ccc(Br)cc21` gave FXIa inh mix inactive, CatG inh inactive, C1s block inactive, BAP1 inh inactive, Calb biofilm kill inactive and FXIIa inh mix inactive.
COc1ccc(CC(=O)OCc2cc3ccccc3[nH]c2=O)cc1 was read as FXIa inh mix inactive, CatG inh inactive, C1s block 67.4, BAP1 inh inactive, Calb biofilm kill inactive and FXIIa inh mix inactive.
CCN(CC)CCCN1C(=O)C(=O)/C(=C(/O)c2ccc3c(c2)OCCO3)C1c1ccc(C)o1 (configuration not stated) was read as FXIa inh mix inactive, CatG inh inactive, C1s block inactive, BAP1 inh 42.9, Calb biofilm kill inactive and FXIIa inh mix inactive.
Cc1ccccc1CNc1nc(N)n(-c2ccccc2)n1 was read as FXIa inh mix inactive, CatG inh inactive, C1s block inactive, BAP1 inh inactive, Calb biofilm kill 20.4 and FXIIa inh mix inactive.
`O=C(O)C1CC=CCC1C(=O)Nc1cccc(Cl)c1Cl` (configuration not stated) gave FXIa inh mix inactive, CatG inh inactive, C1s block inactive, BAP1 inh inactive, Calb biofilm kill inactive and FXIIa inh mix inactive.
Screening COc1ccc(OC)c(C2/C(=C(\O)c3ccc4c(c3)OCCO4)C(=O)C(=O)N2CCCN(C)C)c1 (configuration not stated) returned FXIa inh mix inactive, CatG inh inactive, C1s block inactive, BAP1 inh inactive and FXIIa inh mix inactive.
For CCOn1c(=O)c(-c2cc3ccccc3o2)[n+]([O-])c2ccccc21 the results were FXIa inh mix 24.4, CatG inh inactive, C1s block inactive, BAP1 inh inactive, Calb biofilm kill inactive and FXIIa inh mix inactive.
`COc1ccc(C)cc1NC(=O)CSc1nnc(-c2ccccn2)n1Cc1ccco1` gave FXIa inh mix inactive, CatG inh inactive, C1s block inactive, Calb biofilm kill inactive and FXIIa inh mix inactive.
`O=C(CCN1CCc2ccccc2C1)Nc1ccc(F)cc1` gave FXIa inh mix inactive, CatG inh inactive, C1s block inactive, BAP1 inh inactive, Calb biofilm kill inactive and FXIIa inh mix inactive.
For CCc1cccc(OCCCN2C(=O)NC(C)(C)C2=O)c1 the results were Calb biofilm kill 82.0.
For CC1=C(C)NC(=S)SC1 the results were FXIa inh mix inactive, CatG inh inactive, C1s block inactive, BAP1 inh inactive, Calb biofilm kill inactive and FXIIa inh mix inactive.
CCCCCCCCCCCCC/C=C/C(O)C(N)CO (configuration not stated) was read as BAP1 inh 36.0.
For Cc1ccc(SCc2[nH]nc3c2C(c2ccc(C)o2)C(C#N)=C(N)O3)cc1 (configuration not stated) the results were FXIa inh mix 85.9, CatG inh inactive, C1s block inactive, BAP1 inh inactive and FXIIa inh mix inactive.
Screening O=C(NCc1cccnc1)c1c(F)c(F)c(F)c(F)c1F returned BAP1 inh inactive and Calb biofilm kill inactive.
Cc1ccc(CN(C(=O)c2cc3ccccc3oc2=O)C2CCS(=O)(=O)C2)cc1 (configuration not stated) was read as Calb biofilm kill inactive.
Screening CC(=O)c1cccc(OCCN2C(=O)NC(C)(C)C2=O)c1 returned FXIa inh mix inactive, CatG inh inactive, C1s block inactive, BAP1 inh inactive, Calb biofilm kill inactive and FXIIa inh mix inactive.

Screens (PubChem)
